Drawing on PubChem BioAssay (Tox21), this text covers Potency, outcome and activity change, positive = activation for 6 molecules.

A number with no mark means an inactive call. Results filed as inconclusive are left out. Activity calls are given as the source filed them. Unless noted, calls follow the shape of the dose curve; as a rule, active = well fitted curve in the direction sought with a large enough effect in the repeat runs; inconclusive = weak or mixed curves; inactive = no such curve, though single readings can be large; an effect the other way counts as inactive or inconclusive.

For test [1], the target named is Luciferin 4-monooxygenase (Photinus pyralis) (UniProt P08659). Briefly: qHTS assay to identify small molecule inhibitors of firefly luciferase (AID 1224835). Also: nearly all actives have a fitted effect of over 25% in size. Also: potency is read from the fitted curve at half-maximal effect. A digest of the protocol:
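Biochemical qHTS: compounds run as interplate titrations against purified firefly enzyme, with D-luciferin and ATP each at its KM concentration. Light output recorded by CCD imaging.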

Test [2] can be described thus: qHTS assay to identify small molecule agonists of the constitutive androstane receptor (CAR) signaling pathway - cell viability counter screen (AID 1224836). Also: nearly all actives have a fitted effect of over 45% in size. Also: potency is read from the fitted curve at half-maximal effect. The essentials:
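Double-stable HepG2 hepatoma cells (hCAR plus CYP2B6-2.2kb) are treated for 23 h at 37 C with test compounds in 15-point concentration series. PK11195 at 0.75 uM final is co-added. Cell viability is quantified by CellTiter-Fluor.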

Test [3] can be described thus: qHTS assay to identify small molecule antagonists of the constitutive androstane receptor (CAR) signaling pathway - cell viability counter screen (AID 1224837). Also: % is scaled to controls: 0 for no effect and ±100 for the full control effect; nearly all actives have a fitted effect of over 45% in size. The essentials:
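In quantitative HTS format, compounds at 15 concentrations were applied to HepG2 cells double-transfected with hCAR and CYP2B6-2.2kb under 50 nM CITCO stimulation; live-cell protease activity was read after 23 hr via CellTiter-Fluor.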

The target in test [4] is Nuclear receptor subfamily 1 group I member 3 (Homo sapiens) (UniProt Q14994). Briefly: qHTS assay to identify small molecule antagonists of the constitutive androstane receptor (CAR) signaling pathway (AID 1224838). Also: nearly all actives have a fitted effect of over 40% in size. Also: potency is read from the fitted curve at half-maximal effect. The essentials: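 CITCO-stimulated (50 nM final) HepG2 cells stably transfected with hCAR and CYP2B6-2.2kb luciferase were exposed to compounds at 15 concentrations for 24 h at 37 C/5% CO2. A luciferase reagent was added and luminescence recorded after 30 min.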
Nuclear receptor subfamily 1 group I member 3 (Homo sapiens), sequence (Q14994 whole entry, looked up): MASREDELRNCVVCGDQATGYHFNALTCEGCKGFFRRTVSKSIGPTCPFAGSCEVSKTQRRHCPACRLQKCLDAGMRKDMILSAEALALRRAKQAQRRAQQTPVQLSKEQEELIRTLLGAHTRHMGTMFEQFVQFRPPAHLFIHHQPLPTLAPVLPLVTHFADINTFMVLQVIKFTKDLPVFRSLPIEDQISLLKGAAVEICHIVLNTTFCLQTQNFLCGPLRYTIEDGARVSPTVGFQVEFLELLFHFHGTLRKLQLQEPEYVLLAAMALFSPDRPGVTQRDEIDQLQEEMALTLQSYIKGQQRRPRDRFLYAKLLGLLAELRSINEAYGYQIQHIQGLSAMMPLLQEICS

For test [5] the target is unchanged. Briefly: qHTS assay to identify small molecule agonists of the constitutive androstane receptor (CAR) signaling pathway (AID 1224839). Also: nearly all actives have a fitted effect of over 15% in size. Also: potency is read from the fitted curve at half-maximal effect.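 As to activation: HepG2 cells stably carrying human CAR and a CYP2B6 luciferase reporter; % is scaled to controls: 0 for no effect and ±100 for the full control effect.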 A digest of the protocol:
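Readout: firefly luciferase luminescence via ONE-Glo. System: HepG2 double-stable for hCAR and CYP2B6-2.2kb. Conditions: 15-point compound titration, PK11195 at 0.75 uM final, 24 h incubation.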

A short description of test [6]: qHTS assay to identify small molecule antagonists of the estrogen related receptor signaling pathway with the pleiotropic PPARgamma coactivator (PGC) from Tox21 10K library - cell viability counter screen (AID 1224840; active = well fitted cell-killing curve with a large enough effect in the repeat runs, not every such curve was filed as active; also: nearly all actives have a fitted effect of over 40% in size; also: potency is read from the fitted curve at half-maximal effect). A digest of the protocol:
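Viability counter screen, PGC/ERR cells: 17.5 h compound exposure at 37 C, CellTiter-Fluor fluorescence endpoint.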

Test [7] in a line: qHTS assay to identify small molecule agonists of the hypoxia (HIF-1) signaling pathway - cell viability counter screen (AID 1224844; calls by dose curve; also: % is scaled to controls: 0 for no effect and ±100 for the full control effect; nearly all actives have a fitted effect of over 50% in size). A digest of the protocol: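 Same wells as the HIF-1 reporter screen; ME-180 cells carrying HRE-bla, 17 hr treatment at 37C; CellTiter-Glo luminescence read after 30 min at room temperature.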
The nature of test [8]: qHTS assay to identify small molecule agonists of H2AX (AID 1224845; active = well fitted activation curve with a large enough effect in the signal ratio in the repeat runs, not every such curve was filed as active; the % refers to the signal ratio; also: % is scaled to controls: 0 for no effect and ±100 for the full control effect). A digest of the protocol:
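Wild-type CHO-K1 cells, plated overnight, exposed 3hr at 37C to 15 concentrations (0.76% DMSO final). Lysed, then HTRF anti-pH2AX (S139) cryptate and anti-H2AX-d2 antibodies, 24 hr room temperature; 665/620 nm emission read.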

Test [9] can be described thus: qHTS assay to identify small molecule agonists of the hypoxia (HIF-1) signaling pathway (AID 1224846; active = well fitted activation curve with a large enough effect in the signal ratio in the repeat runs, not every such curve was filed as active; the % refers to the signal ratio; also: % is scaled to controls: 0 for no effect and ±100 for the full control effect). A digest of the protocol:
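In ME-180 cells bearing an HRE-bla construct, 17 h treatment with DMSO-dissolved compounds at 37C was followed by CCF4-AM loading to quantify reporter induction.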

A short description of test [10]: qHTS assay to identify small molecule agonists of H2AX - cell viability counter screen (AID 1224847; calls by dose curve; also: nearly all actives have a fitted effect of over 30% in size; also: potency is read from the fitted curve at half-maximal effect). The essentials: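 For this counter screen, overnight-attached CHO-K1 cells received test compounds (15 concentrations, 0.76% DMSO final); 3 hr later at 37C, CellTiter-Glo reagent was added and luminescence recorded after 30 min at room temperature.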
Test [11] is described as follows: qHTS RealTime-Glo MT Cell Viability Assay in HepG2 cells - 24 hour (AID 1224867). Also: % is scaled to controls: 0 for no effect and ±100 for the full control effect; nearly all actives have a fitted effect of over 50% in size. The essentials: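 HepG2 cells were seeded at 600 cells/well together with NanoLuc luciferase and a cell-permeant prosubstrate, preincubated 5 h at 37 C/5% CO2, then pin-dosed with compounds in DMSO. Nonlytic luminescence from viable cells was read at each time point.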
Test [12] can be described thus: qHTS RealTime-Glo MT Cell Viability Assay in HEK293 cells - 32 hour (AID 1224868). Also: nearly all actives have a fitted effect of over 50% in size. Also: potency is read from the fitted curve at half-maximal effect. The essentials:
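HEK293 cells were seeded at 600 cells/well together with NanoLuc luciferase and cell-permeant prosubstrate, preincubated 5 h at 37 C/5% CO2, then given compound in DMSO by pintool. Luminescence from viable-cell prosubstrate reduction was read repeatedly over 40 h.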

Test [13] is described as follows: qHTS RealTime-Glo MT Cell Viability Assay in HepG2 cells - 40 hour (AID 1224870). Also: % is scaled to controls: 0 for no effect and ±100 for the full control effect; nearly all actives have a fitted effect of over 50% in size. The essentials: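 HepG2 cells (600/well) mixed with RealTime-Glo MT reagent, settled 5 h at 37 C/5% CO2 before compound addition. Nonlytic NanoLuc luminescence from viable-cell prosubstrate reduction read repeatedly during 40 h treatment at 37 C.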
Test [14] is described as follows: qHTS assay to identify small molecule antagonists of the estrogen related receptor (ERR) signaling pathway from Tox21 library - cell viability counter screen (AID 1224834). Also: nearly all actives have a fitted effect of over 30% in size. Also: potency is read from the fitted curve at half-maximal effect. The essentials:
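In this quantitative HTS format, ERR cells receive compounds in DMSO and are incubated for 17.5 h at 37 C. Live-cell protease activity is then detected with CellTiter-Fluor.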

Test [15] is described as follows: qHTS assay to identify small molecule antagonists of the estrogen related receptor signaling pathway with the pleiotropic PPARgamma coactivator (PGC) from Tox21 10K library (AID 1224841; call rule not given here). A digest of the protocol: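 In the PGC/ERR line, DMSO solutions of test chemicals are pin-delivered to 2,000 cells/well six hours after dispensing. Following eighteen hours' incubation, One-Glo reagent is added and luminescence recorded.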

A short description of test [16]: qHTS assay to identify small molecule agonists of the estrogen related receptor signaling pathway with the pleiotropic PPARgamma coactivator (PGC) from Tox21 10K library (AID 1224842). Also: % is scaled to controls: 0 for no effect and ±100 for the full control effect; nearly all actives have a fitted effect of over 15% in size. A digest of the protocol: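 PGC/ERR reporter cell line, 2,000 cells per well, incubated 6 h at 37 C before 23 nL compound in DMSO was added. After 18 h at 37 C, One-Glo luminescence read following 30 min at room temperature.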

Test [17] has as its target Thyrotropin receptor (Homo sapiens) (UniProt P16473). Description: qHTS assay to identify small molecule agonists of the thyroid stimulating hormone receptor (TSHR) signaling pathway (AID 1224843; calls by dose curve; also: % is scaled to controls: 0 for no effect and ±100 for the full control effect; nearly all actives have a fitted effect of over 45% in size). The essentials: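 Agonist-mode screen: TSHR HEK293 cells received test chemicals for half an hour at room temperature, then HTRF cAMP detection reagents for one hour prior to fluorescence measurement. Each chemical ran as a 15-concentration series, triplicated.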

Test [18] can be described thus: qHTS assay to identify small molecule antagonists of the estrogen related receptor (ERR) signaling pathway from Tox21 library (AID 1224848). The essentials: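 Quantitative high-throughput format: ERR reporter cells (2,000/well) pre-incubated 6 h, treated 18 h at 37 C with compounds in DMSO alongside positive and negative controls, then read by ONE-Glo luminescence.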

Test [19] can be described thus: A CellTox Green Cytotoxicity Assay to monitor cytotoxicity in HEK293 cells - 0 hour (AID 1224869). The essentials: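 Homogeneous no-lysis format: HEK293 cell suspension mixed with CellTox Green reagent, seeded, incubated 5 h at 37 C/5% CO2, then dosed by pintool with compound in DMSO.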
Test [20] can be described thus: qHTS assay to identify small molecule agonists of the estrogen related receptor (ERR) signaling pathway from Tox21 library (AID 1224849; calls by dose curve; also: % is scaled to controls: 0 for no effect and ±100 for the full control effect; nearly all actives have a fitted effect of over 15% in size). The conditions noted are these: ERR reporter cell line, ONE-Glo luciferase, 18 h; at 92.4 µM (top of the series) unless noted. A digest of the protocol:
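Reporter cells (ERR, NTP source) treated with Tox21 10K compounds 18 h, 37 C. Readout: ONE-Glo luminescence, 30 min RT.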

Thyrotropin receptor (Homo sapiens), sequence (P16473 whole entry, looked up): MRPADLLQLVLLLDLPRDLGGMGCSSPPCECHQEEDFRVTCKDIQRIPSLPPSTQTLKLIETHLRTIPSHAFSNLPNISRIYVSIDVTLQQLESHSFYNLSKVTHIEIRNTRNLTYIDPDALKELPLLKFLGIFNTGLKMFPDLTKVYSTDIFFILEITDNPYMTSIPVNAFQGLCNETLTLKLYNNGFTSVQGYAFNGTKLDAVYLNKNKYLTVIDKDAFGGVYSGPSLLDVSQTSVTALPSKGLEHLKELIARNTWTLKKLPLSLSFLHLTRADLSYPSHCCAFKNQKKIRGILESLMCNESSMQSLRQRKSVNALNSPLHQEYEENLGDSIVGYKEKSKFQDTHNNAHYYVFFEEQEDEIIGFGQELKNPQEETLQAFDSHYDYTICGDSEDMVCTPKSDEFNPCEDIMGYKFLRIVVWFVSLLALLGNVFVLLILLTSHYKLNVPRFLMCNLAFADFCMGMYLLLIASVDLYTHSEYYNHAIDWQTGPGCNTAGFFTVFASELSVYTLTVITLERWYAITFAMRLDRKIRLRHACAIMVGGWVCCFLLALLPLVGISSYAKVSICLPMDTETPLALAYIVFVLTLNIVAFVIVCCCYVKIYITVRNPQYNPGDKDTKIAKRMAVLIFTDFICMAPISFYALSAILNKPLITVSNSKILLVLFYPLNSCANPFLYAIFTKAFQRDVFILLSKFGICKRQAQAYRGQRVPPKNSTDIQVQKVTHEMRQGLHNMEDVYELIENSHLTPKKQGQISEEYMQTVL
Luciferin 4-monooxygenase (Photinus pyralis), sequence (P08659 whole entry, looked up): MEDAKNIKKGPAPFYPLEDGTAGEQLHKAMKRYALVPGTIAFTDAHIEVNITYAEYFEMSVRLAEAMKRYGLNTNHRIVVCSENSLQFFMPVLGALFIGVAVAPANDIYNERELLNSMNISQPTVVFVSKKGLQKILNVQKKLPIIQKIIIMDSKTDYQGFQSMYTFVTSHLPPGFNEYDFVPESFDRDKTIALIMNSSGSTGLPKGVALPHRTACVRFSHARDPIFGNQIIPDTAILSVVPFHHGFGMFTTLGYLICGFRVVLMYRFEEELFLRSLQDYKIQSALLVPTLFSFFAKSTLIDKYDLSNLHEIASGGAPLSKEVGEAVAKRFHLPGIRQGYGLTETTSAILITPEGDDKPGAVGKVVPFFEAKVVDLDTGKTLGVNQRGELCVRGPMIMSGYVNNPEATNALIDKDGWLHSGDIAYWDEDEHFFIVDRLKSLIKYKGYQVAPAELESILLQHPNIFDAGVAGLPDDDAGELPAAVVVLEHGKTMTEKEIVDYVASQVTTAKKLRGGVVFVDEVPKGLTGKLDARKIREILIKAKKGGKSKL

For the molecule `Nc1c(Oc2ccccc2)cc(O)c2c1C(=O)c1ccccc1C2=O`, the Potency in [1] is 3.09 µM (active); in test [5], 6.68 µM (active); in test [12], 19 µM (active). Also, the Potency result in test [2], in test [3], in test [4], in test [6], in test [7] and in test [8] was “inactive” in each case. Moreover, the Potency result in test [10], in test [11] and in test [13] was “inactive” in each case. The outcome in test [9] was inactive.

Turning to `CC(=O)C(Cl)(Cl)Cl`, the Potency in test [14] was 20.9 µM (active); in test [2], 16.6 µM (active); in test [4], 23.5 µM (active); in test [6], 23.5 µM (active); in test [15], 8.34 µM (active); in [10] it was 30.8 µM (active). In addition, in test [18], the Potency was 5.9 µM (active). The Potency result in [5], in [16], in [17], in test [8], in [11] and in test [19] was “inactive” each time. For the same molecule, in [13], the Potency entry was “inactive”.

`CC(C)[C@H](C(=O)O[C@H](C#N)c1cccc(Oc2ccccc2)c1)c1ccc(Cl)cc1`: the Potency result in test [14], in test [2], in test [3], in test [6], in test [7] and in test [8] was “inactive” throughout. The Potency result in test [10], in test [11] and in [13] was “inactive” in each case.

Turning to `CC(C)CC(C)Nc1ccc(Nc2ccccc2)cc1` (stereo unspecified), the Potency was 60.1 µM (active) in test [14]; 67.4 µM (active) in test [6]; 60.1 µM (active) in test [15]; 47.7 µM (active) in test [18]; 21.5 µM (active) in test [12]. In addition, the Potency result in test [16] and in [19] was “inactive” throughout. The activity change, positive = activation in [20] was -75.8%.

Consider `COP(=S)(OC)Oc1cc(Cl)c(Br)cc1Cl`, for which the Potency result in [14], in test [2], in test [4], in test [6], in test [17] and in test [8] was “inactive” in each case. The Potency entry in [11], in [12], in [19] and in test [13] was “inactive” in each case. Further, in test [5], the Potency was 54.5 µM (active).

Take `CCCCOCN(C(=O)CCl)c1c(CC)cccc1CC`: the Potency result in [1], in [2], in [3], in test [4], in test [6] and in test [16] was “inactive” in each case. Besides, the Potency result in [17], in test [12], in test [19] and in test [13] was “inactive” throughout. Further, the Potency in test [5] is 27.3 µM (active); in test [15], 12.2 µM (active); in test [10], 101 µM (active); in test [18], 27.3 µM (active). For the same molecule, the molecule was called inactive in test [9]. The activity change, positive = activation in test [20] was -62.9%.
